# From PMC7862700, “An all-to-all approach to the identification of sequence-specific readers for epigenetic DNA modifications on cytosine”
# What was measured:
# Assay in all cases: DAPPL (digital affinity profiling via proximity ligation, sequencing); 10 mM Tris-HCl pH 7.5, 50 mM NaCl, 1 mM DTT, 4% glycerol, room temperature, 30 min; GST-TFs on glutathione beads, 16-mer random dsDNA library, 0.1% formaldehyde crosslink after washing; high values mean tight binding
# Conditions in all cases: protein: recombinant; tags: N-terminal GST; dsDNA, one strand shown
# [1] = target: T1, ERF (Homo sapiens, UniProt P50548 1-548)
# T1 sequence: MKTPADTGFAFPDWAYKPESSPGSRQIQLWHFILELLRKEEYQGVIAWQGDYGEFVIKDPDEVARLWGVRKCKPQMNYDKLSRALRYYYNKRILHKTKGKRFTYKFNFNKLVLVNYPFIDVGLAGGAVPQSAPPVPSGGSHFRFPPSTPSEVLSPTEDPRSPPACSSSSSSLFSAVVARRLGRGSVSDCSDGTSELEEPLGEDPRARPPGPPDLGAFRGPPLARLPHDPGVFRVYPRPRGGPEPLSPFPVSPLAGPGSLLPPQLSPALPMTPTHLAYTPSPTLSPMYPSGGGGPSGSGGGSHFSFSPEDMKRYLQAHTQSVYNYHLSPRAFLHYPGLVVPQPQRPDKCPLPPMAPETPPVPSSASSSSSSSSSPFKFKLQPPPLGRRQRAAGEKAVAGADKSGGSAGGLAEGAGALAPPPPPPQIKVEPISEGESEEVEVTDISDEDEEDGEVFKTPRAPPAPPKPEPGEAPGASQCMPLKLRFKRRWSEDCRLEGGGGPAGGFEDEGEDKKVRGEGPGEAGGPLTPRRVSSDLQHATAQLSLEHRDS
# Summary of the method: (§1)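 Binding signal is defined as a hexamer's read frequency for one factor over its frequency for the tag-only sample. To obtain reads, GST-fused human transcription factors were expressed in yeast, captured on glutathione beads, barcoded with DNA and pooled with that sample. Pools met 200 nmole of a 16-mer random double-stranded DNA library in Tris/NaCl/DTT/glycerol buffer for 30 min at room temperature before washing, 0.1% formaldehyde crosslinking, proximity ligation (BsaI/T4 ligase, 1 h, 37 °C), PCR and Illumina NextSeq500 sequencing.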
# [2] = target: T2, ETV3L (Homo sapiens, UniProt Q6ZN32 1-361)
# T2 sequence: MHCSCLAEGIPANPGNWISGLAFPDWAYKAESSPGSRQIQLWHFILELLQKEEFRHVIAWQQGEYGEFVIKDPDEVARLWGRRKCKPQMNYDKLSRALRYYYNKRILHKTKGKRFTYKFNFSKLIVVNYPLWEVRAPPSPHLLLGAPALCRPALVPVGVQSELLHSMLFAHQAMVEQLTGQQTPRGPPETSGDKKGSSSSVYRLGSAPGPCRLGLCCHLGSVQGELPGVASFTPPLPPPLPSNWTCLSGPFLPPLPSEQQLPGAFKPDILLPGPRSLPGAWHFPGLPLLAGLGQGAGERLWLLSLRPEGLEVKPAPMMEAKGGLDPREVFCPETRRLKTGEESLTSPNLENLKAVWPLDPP
# Summary of the method: as §1
# [3] = target: T3, ETS2 (Homo sapiens, UniProt P15036 1-469)
# T3 sequence: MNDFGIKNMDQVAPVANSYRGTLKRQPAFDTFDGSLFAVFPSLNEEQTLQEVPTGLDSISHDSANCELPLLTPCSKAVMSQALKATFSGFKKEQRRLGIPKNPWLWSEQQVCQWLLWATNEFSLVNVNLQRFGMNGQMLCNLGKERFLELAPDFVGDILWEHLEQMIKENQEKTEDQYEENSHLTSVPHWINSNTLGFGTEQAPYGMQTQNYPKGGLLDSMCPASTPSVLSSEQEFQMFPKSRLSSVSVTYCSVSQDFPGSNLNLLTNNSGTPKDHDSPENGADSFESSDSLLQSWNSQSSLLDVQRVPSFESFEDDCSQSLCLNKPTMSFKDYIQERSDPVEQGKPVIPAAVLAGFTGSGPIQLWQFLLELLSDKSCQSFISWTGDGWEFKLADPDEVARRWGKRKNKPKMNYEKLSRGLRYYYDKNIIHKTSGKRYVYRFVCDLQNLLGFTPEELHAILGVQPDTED
# Summary of the method: as §1
# [4] = target: T4, SPDEF (Homo sapiens, UniProt O95238 1-335)
# T4 sequence: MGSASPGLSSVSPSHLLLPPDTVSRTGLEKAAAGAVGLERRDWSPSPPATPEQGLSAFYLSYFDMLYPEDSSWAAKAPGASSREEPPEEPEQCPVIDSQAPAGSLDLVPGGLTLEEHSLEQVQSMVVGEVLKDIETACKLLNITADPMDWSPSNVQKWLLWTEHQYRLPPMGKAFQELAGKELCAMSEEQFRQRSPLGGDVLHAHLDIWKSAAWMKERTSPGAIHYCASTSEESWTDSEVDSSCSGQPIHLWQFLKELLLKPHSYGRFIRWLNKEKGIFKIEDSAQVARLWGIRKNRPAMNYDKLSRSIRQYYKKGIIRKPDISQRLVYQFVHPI
# Summary of the method: as §1
# [5] = target: T5, ETV7 (Homo sapiens, UniProt Q9Y603 1-341)
# T5 sequence: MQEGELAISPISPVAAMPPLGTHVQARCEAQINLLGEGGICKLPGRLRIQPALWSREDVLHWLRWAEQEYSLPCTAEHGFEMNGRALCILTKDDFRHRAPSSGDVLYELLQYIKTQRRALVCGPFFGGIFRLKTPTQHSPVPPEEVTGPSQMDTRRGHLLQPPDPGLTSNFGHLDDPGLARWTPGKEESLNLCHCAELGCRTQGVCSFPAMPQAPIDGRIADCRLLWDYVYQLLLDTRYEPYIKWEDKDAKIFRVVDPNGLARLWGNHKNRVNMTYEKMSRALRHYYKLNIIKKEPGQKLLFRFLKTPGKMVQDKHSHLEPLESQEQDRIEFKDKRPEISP
# Summary of the method: as §1
# [6] = target: T6, ELF5 (Homo sapiens, UniProt Q9UKW6-2 1-255)
# T6 sequence: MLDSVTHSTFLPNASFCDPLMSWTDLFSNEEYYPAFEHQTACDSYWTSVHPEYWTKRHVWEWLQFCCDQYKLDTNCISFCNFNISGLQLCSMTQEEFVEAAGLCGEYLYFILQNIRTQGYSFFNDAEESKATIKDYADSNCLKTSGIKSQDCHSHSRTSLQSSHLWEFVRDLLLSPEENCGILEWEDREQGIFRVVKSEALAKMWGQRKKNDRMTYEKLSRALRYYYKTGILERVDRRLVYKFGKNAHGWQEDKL
# Summary of the method: as §1
# [7] = target: T7, ETV3 (Homo sapiens, UniProt P41162-2 1-143)
# T7 sequence: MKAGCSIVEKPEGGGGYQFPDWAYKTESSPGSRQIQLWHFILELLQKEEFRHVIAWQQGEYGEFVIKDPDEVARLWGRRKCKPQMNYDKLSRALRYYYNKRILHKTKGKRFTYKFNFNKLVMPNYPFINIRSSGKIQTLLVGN
# Summary of the method: as §1
# [8] = target: ETV6 (Homo sapiens, UniProt P41212 1-452)
# Summary of the method: as §1
# Chain of ETV6 (P41212 whole entry): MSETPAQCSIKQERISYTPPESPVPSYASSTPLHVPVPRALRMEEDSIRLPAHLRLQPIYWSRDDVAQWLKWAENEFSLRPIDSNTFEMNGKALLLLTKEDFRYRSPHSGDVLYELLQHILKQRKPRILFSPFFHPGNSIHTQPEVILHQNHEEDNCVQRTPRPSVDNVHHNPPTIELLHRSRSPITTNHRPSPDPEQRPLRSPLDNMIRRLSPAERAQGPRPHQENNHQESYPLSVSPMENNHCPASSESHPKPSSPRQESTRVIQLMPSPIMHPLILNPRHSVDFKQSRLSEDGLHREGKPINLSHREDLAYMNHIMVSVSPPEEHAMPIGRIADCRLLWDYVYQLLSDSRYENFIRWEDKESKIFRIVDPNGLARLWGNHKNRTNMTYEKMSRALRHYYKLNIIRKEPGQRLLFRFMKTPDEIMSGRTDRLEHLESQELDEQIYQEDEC
Sequence,binding signal [1],binding signal [2],binding signal [3],binding signal [4],binding signal [5],binding signal [6],binding signal [7],binding signal [8]
ATGCGC,"1.24 fold enrichment (6-mer frequency, TF over GST control)","1.22 fold enrichment (6-mer frequency, TF over GST control)","1.19 fold enrichment (6-mer frequency, TF over GST control)","1.1 fold enrichment (6-mer frequency, TF over GST control)","1.22 fold enrichment (6-mer frequency, TF over GST control)","1.14 fold enrichment (6-mer frequency, TF over GST control)","1.17 fold enrichment (6-mer frequency, TF over GST control)","1.22 fold enrichment (6-mer frequency, TF over GST control)"
TACTAC,"1.3 fold enrichment (6-mer frequency, TF over GST control)","1.41 fold enrichment (6-mer frequency, TF over GST control)","1.34 fold enrichment (6-mer frequency, TF over GST control)","1.34 fold enrichment (6-mer frequency, TF over GST control)","1.47 fold enrichment (6-mer frequency, TF over GST control)","1.36 fold enrichment (6-mer frequency, TF over GST control)","1.29 fold enrichment (6-mer frequency, TF over GST control)","1.38 fold enrichment (6-mer frequency, TF over GST control)"
TTCTAG,"1.33 fold enrichment (6-mer frequency, TF over GST control)","1.3 fold enrichment (6-mer frequency, TF over GST control)","1.34 fold enrichment (6-mer frequency, TF over GST control)","1.17 fold enrichment (6-mer frequency, TF over GST control)","1.45 fold enrichment (6-mer frequency, TF over GST control)","1.2 fold enrichment (6-mer frequency, TF over GST control)","1.19 fold enrichment (6-mer frequency, TF over GST control)","1.16 fold enrichment (6-mer frequency, TF over GST control)"
TTGGTG,"1.28 fold enrichment (6-mer frequency, TF over GST control)","1.25 fold enrichment (6-mer frequency, TF over GST control)","1.32 fold enrichment (6-mer frequency, TF over GST control)","1.33 fold enrichment (6-mer frequency, TF over GST control)","1.15 fold enrichment (6-mer frequency, TF over GST control)","1.27 fold enrichment (6-mer frequency, TF over GST control)","1.32 fold enrichment (6-mer frequency, TF over GST control)","1.18 fold enrichment (6-mer frequency, TF over GST control)"
CCTGAT,"1.5 fold enrichment (6-mer frequency, TF over GST control)","1.36 fold enrichment (6-mer frequency, TF over GST control)","1.46 fold enrichment (6-mer frequency, TF over GST control)","1.59 fold enrichment (6-mer frequency, TF over GST control)","1.29 fold enrichment (6-mer frequency, TF over GST control)","1.64 fold enrichment (6-mer frequency, TF over GST control)","1.43 fold enrichment (6-mer frequency, TF over GST control)","1.41 fold enrichment (6-mer frequency, TF over GST control)"
CGCGCT,"1.44 fold enrichment (6-mer frequency, TF over GST control)","1.18 fold enrichment (6-mer frequency, TF over GST control)","1.25 fold enrichment (6-mer frequency, TF over GST control)","1.14 fold enrichment (6-mer frequency, TF over GST control)","1.14 fold enrichment (6-mer frequency, TF over GST control)","1.11 fold enrichment (6-mer frequency, TF over GST control)","1.17 fold enrichment (6-mer frequency, TF over GST control)","1.15 fold enrichment (6-mer frequency, TF over GST control)"
TAAAAC,"1.22 fold enrichment (6-mer frequency, TF over GST control)","1.2 fold enrichment (6-mer frequency, TF over GST control)","1.15 fold enrichment (6-mer frequency, TF over GST control)","1.18 fold enrichment (6-mer frequency, TF over GST control)","1.27 fold enrichment (6-mer frequency, TF over GST control)","1.12 fold enrichment (6-mer frequency, TF over GST control)","1.24 fold enrichment (6-mer frequency, TF over GST control)","1.16 fold enrichment (6-mer frequency, TF over GST control)"
